Results filed as inconclusive are left out. Where a call stands in place of a potency, no number is given. Active and inactive are the calls of the source. Calls follow the shape of the dose curve; as a rule, active = well fitted curve in the direction sought with a large enough effect; inconclusive = small, poorly fitted or top-dose-only effect, or another doubt; inactive = no such curve, though single readings can be large or run the other way.

Glucagon-like peptide 1 receptor (Homo sapiens), sequence (P43220 whole entry, looked up): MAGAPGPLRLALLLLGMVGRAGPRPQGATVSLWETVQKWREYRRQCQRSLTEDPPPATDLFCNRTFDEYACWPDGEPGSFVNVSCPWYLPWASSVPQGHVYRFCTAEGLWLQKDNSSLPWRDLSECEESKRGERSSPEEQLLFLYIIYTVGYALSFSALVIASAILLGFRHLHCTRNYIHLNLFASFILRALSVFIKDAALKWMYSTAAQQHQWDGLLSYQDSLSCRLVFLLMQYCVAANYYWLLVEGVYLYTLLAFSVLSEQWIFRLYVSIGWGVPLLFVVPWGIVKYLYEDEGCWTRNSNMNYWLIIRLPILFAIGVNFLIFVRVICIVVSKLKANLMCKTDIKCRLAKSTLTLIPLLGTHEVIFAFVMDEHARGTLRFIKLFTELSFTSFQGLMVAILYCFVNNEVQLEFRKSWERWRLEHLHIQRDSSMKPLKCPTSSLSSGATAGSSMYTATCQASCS

In the assay the target is Glucagon-like peptide 1 receptor (Homo sapiens) (UniProt P43220). The experiment in a line: qHTS of GLP-1 Receptor Agonists: LOPAC Validation (AID 624148).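 Also: luminescence from a luciferase reporter switched on by cAMP; higher luminescence signal means agonism.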 As to conditions: GLP-1R agonist cell assay; series mostly up to 46.1 µM. An excerpt:
The overall goal of this project was to develop a novel assay for discovering small molecule ligands for class B1 G protein-coupled receptors (GPCRs). Very few agonists (or inverse agonists) with generally weak activity for this entire group of physiologically important receptors are known to date. To establish proof-of-principle that this critical bottleneck can be overcome with a suitable screening approach, our studies focused on the class B1 receptor for glucagon-like peptide-1 (GLP-1R), a potential therapeutic target for diabetes and neurodegenerative disease.
The assay was developed in a "mix and measure" format using a cell-based functional readout. Toward this goal, stably transfected HEK293 cell clones were established that co-express (i) a cAMP-responsive luciferase reporter gene, and (ii) GLP-1Rs that upon ligand interaction either stimulate (agonists) or inhibit (inverse agonists) luciferase activity. In different cell lines to be used for screening, expressed GLP-1Rs are specifically optimized for high sensitivity detection of either weak agonists (hypersensitive receptor) or inverse agonists (constitutively active receptor mutant). In addition, control cell lines were developed that express either the cAMP-responsive reporter gene without recombinant GLP-1Rs (enabling initial exclusion of GLP-1R independent effects of candidate probes), or the reporter gene together with wild type GLP-1Rs (for confirmation of probe activity at this receptor), or the reporter gene in combination with the constitutively active orphan receptor GPR119 (enabling initial exclusion of GLP-1R independent inhibitory effects of candidate inverse agonists).
To that end, this assay was optimized for 1536-well format and screened against the MLSMR.
NIH Molecular Libraries Probe Production Network [MLPCN]
NIH Chemical Genomics Center [NCGC]
PI Name: Martin Beinborn, Tufts Medical Center
In a white solid 1536-well plate, 6 uL of cells are dispensed in DMEM without phenol red, 10% Nu serum, and 1% pen-strep medium. The plates are then incubated for 12 hours at 37 deg C at 5% CO2 before 23 nL of compounds are added. After a 4-6 hr incubation at37 deg C and 5% CO2, 3 uL of detection reagent are added and after a 12 min incubation at RT, a luminescent read is obtained on the ViewLux.
In general terms: qHTS replaces the single test concentration by a dilution series.
For the compound `CC(C)C[C@H](NC(=O)[C@H](O)[C@H](N)Cc1ccccc1)C(=O)O`, the Potency result is “inactive”.
`CC1C(=O)N(C)C(=O)c2nc[nH]c21` (stereo not given): the Potency result is “inactive”.
As for `Cc1nc(N=Nc2ccc(C(=O)O)cc2)c(COP(=O)(O)O)c(C=O)c1O`, the entry is “inactive”; as for `CC[n+]1c(/C=C/C=C2/N(C)c3ccccc3C2(C)C)sc2ccccc21`, “inactive”.
As for `COc1cc2c(CCNC(C)=O)c[nH]c2cc1O`, the entry is “inactive”.
For `Cc1cccc(C2CN(C)CCc3c2cc(O)c(O)c3Cl)c1` (stereo not given), the Potency entry was “inactive”.
As for `C=CCN1CCc2c(cc(O)c(O)c2Br)[C@@H](c2ccccc2)C1`, the Potency entry is “inactive”.
Regarding `C[C@H](O)C(=O)C1=Nc2c(nc(N)[nH]c2=O)NC1`, the Potency entry is “inactive”.
The entry for `Cc1ccc([N+](=O)[O-])cc1S(=O)(=O)N(C)C` is “inactive”; for `O=c1cc(-c2ccccc2)[nH]c2nc(Cl)ccc12` it is “inactive”; for `Cc1nc2c(OCc3ccccc3)cccn2c1CC#N` it is “inactive”.
In the case of `O=c1oc(Cl)c(Cl)c2ccccc12`, the Potency result was “inactive”.
Consider `O=C(O)c1cc(=O)cc(C(=O)O)[nH]1`, for which the Potency entry is “inactive”.
As for `O=C(O)c1cccnc1C(=O)O`, the entry is “inactive”; as for `COc1cc(CNC(=O)CCCCCCC(C)C)ccc1O`, “inactive”.
As for `COC1(C2=NCCN2)COc2ccccc2O1` (stereo not given), the entry is “inactive”.
Consider `O=C(O)/C(=C/c1c(C(=O)O)[nH]c2cc(Cl)cc(Cl)c12)c1ccccc1`, for which the Potency result was “inactive”.
The entry for `C=CCN1CCc2cc(O)c(O)cc2C(c2ccccc2)C1` (stereo not given) is “inactive”; for `NCCNS(=O)(=O)c1cccc2c(Cl)cccc12` it is “inactive”.
`COc1cc(/C=C(\C#N)C(=O)c2ccc(O)c(O)c2)cc(I)c1O`: the Potency entry is “inactive”.
Turning to `NCCCCN=C(N)N`, the Potency result was “inactive”.
As for `N[C@@H](CCCC(=O)O)C(=O)O`, the entry is “inactive”; as for `O=C(O)C1=CCCNC1`, “inactive”.
As for `COc1ccc(-c2ccc(N)[n+](CCCC(=O)O)n2)cc1`, the entry is “inactive”; as for `O=C(O)C1=CCNCC1`, “inactive”; as for `Cc1cc(Cn2cnc3c2C[C@@H](C(=O)O)N(C(=O)C(c2ccccc2)c2ccccc2)C3)ccc1N`, “inactive”.
Take `c1ccc(C(NCc2cccnc2)(c2ccccc2)c2ccccc2)cc1`: the Potency result was “inactive”.
As for `Cn1cc(C(=O)OCC2CCN(CCNS(C)(=O)=O)CC2)c2ccccc21`, the entry is “inactive”.
For the compound `NS(=O)(=O)c1cccc2c1c([N+](=O)[O-])cc1nc(O)c(O)nc12`, the Potency entry is “inactive”.
The entry for `Nc1ccc(N2C(=O)c3ccccc3C2=O)c(Cl)c1` is “inactive”; for `O=C(O)C1CN(CCCP(=O)(O)O)CCN1` (stereo not given) it is “inactive”; for `O=c1onc2cnc3ccccc3n12` it is “inactive”.
The entry for `C[C@]12C=CC(=O)C=C1CC[C@@H]1C2=CC[C@]2(C)[C@@H](C(=O)CN3CCN(c4cc(N5CCCC5)nc(N5CCCC5)n4)CC3)CC[C@@H]12` is “inactive”; for `Brc1c(Br)c(Br)c2[nH]cnc2c1Br` it is “inactive”.
Consider `N[C@H](C(=O)O)[C@H](O)C(=O)O`, for which the Potency result was “inactive”.
As to `O=C(O)C1=CCCN(CCON=C(c2ccccc2)c2ccccc2)C1`, the Potency result is “inactive”.
Turning to `CN1CC(O)C(O)C(O)C1CO` (stereo not given), the Potency result is “inactive”.
The entry for `c1ccc(C2CN3CCSC3=N2)cc1` (stereo not given) is “inactive”; for `NOCC(=O)O` it is “inactive”; for `O=C1NC(=O)c2cc(Nc3ccccc3)c(Nc3ccccc3)cc21` it is “inactive”.

Source of the values: PubChem BioAssay (NCATS).
